Compounds with a hit are over-represented: about 5.7% of the library has one in this group of screens.
Hsp90 block – tumor Hsp90 inhibitors, primary screen, cell lysate, fluorescence polarization, NCI-N417 lysate; Heat shock protein HSP 90-alpha (Homo sapiens), P07900; Cy3B-geldanamycin FP displacement; inhibition, % at 30 µM; 64,000 compounds, 0.35% hits;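 active = inhibition above 50%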;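 also: 0% = tracer plus lysate wells and 100% = tracer alone without lysate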
DUSP1 inh – MKP-1 phosphatase inhibitors, primary screen, biochemical, in vitro; AID 374, 2006; inhibition, %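 (compounds tested at a single concentration somewhere between 10 and 100 µM)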; recombinant MKP-1, OMFP hydrolysis fluorescence; Dual specificity protein phosphatase 1 (Homo sapiens), P28562; 65,000 compounds, 0.15% hits;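 active = inhibition above about 50%, limit read from the data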;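 also: 0% = DMSO max control wells and 100% = wells with enzyme stopped by NaOH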
Cdc25B block – inhibitors of Cdc25B phosphatase catalytic domain, primary screen, biochemical, OMFP fluorescence | recombinant Cdc25B, OMFP fluorescence Ex485/Em525 | inhibition, %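 (compounds tested at 10 µM final in the well)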 | 65,000 compounds, 0.1% hits | AID 368, 2006 | M-phase inducer phosphatase 2 (Homo sapiens), P30305; in the data active = inhibition above about 50%
Target sequence (P30305 whole entry, looked up, the tested form may be a part): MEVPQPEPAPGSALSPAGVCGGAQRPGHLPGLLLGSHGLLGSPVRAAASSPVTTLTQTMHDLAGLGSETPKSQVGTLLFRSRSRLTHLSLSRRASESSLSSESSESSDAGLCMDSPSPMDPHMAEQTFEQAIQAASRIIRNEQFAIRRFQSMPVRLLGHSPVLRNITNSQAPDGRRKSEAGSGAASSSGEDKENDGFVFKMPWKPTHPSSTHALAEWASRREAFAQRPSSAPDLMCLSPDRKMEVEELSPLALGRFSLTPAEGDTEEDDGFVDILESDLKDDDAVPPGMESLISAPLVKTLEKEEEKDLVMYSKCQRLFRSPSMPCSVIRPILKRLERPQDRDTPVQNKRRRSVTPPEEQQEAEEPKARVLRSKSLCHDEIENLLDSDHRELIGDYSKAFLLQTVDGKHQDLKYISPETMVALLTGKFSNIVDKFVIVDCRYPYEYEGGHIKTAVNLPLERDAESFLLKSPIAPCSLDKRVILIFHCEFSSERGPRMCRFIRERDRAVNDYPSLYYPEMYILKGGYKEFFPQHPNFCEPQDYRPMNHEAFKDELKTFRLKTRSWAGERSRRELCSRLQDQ
A340 absorber – compound light absorbance at 340 nm, profiling panel, artefact control, biochemical, MLSMR library, data from PS, PMK, MK assays; compound absorbance at 340 nm, fold over control; fold change at 10 µM; 65,000 tested, under 10 active; AID 708, 2007;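 active = at 10 µM dose, initial 340 nm absorbance at least 2 fold that of control wells; inactive = change under 2 fold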;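 also: initial absorbance extrapolated from kinetic A340 decline of NADH oxidation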
Autofluor 339 – intrinsic fluorescence of library compounds, ex339/em460 – biochemical, MLSMR library, data from DPM-DC assay, artefact control, profiling panel; 65,000 compounds, 5.5% hits; compound autofluorescence, ex339/em460 nm, NADH buffer; active compounds read high; 1 = no-compound wells, NADH background; AID 709, 2007; fluorescence fold increase at 10 µM;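 active = at 10 µM, mean starting fluorescence two-fold or more over control wells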;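 also: signal is the first read of a kinetic run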
NADH enzymes – inhibitors of PK/LDH coupling enzymes, profiling panel, artefact control, biochemical, MLSMR library. coupled PK/LDH NADH assays, four targets. IC50, µM (top dose mostly 10 µM), inactives show at the top dose inhibition. 65,000 compounds, 0.02% hits;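 active = single-dose screening hits from any of four coupled enzyme assays that gave an IC50 when retested across doses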;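 also: the DPM-DC format reads NADH fluorescence rather than 340 nm absorbance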
Redox cycler – redox cycling hydrogen peroxide production, dose response, artefact control, biochemical, probe assessment; EC50, µM; Redox cycling H2O2 generation, DTT, phenol red/HRP; AID 672, 2007; shares compounds with DUSP1 inh; 60 tested, under 10 active; call rule not given here
Numbers without * were called inactive.

[O-]/[N+](=C/c1ccc(F)cc1)c1ccccc1 was read as Hsp90 block 5.8, DUSP1 inh 82.1*, Cdc25B block 47.7, A340 absorber 0.96, Autofluor 339 0.9, NADH enzymes 9.0% and Redox cycler >50.
`CCOC(=O)c1cnc2c(-c3ccccc3)c(C)nn2c1N` gave Hsp90 block -5.7, DUSP1 inh -1.4, Cdc25B block -8.1, A340 absorber 1.08, Autofluor 339 1.78 and NADH enzymes 15.0%.
`Cc1ccc(C)n1-c1cccc(C(=O)O)c1` gave Hsp90 block -0.4, DUSP1 inh 50.2*, Cdc25B block 21.0, A340 absorber 1.02, Autofluor 339 1.15, NADH enzymes 3.0% and Redox cycler >50.
Screening O=C1c2ccccc2-c2onc3ccc(NCCCn4ccnc4)c1c23 returned Hsp90 block 139.9*, DUSP1 inh 25.4, Cdc25B block 6.3, A340 absorber 1.02, Autofluor 339 1.04, NADH enzymes 4.0% and Redox cycler >50.
CN1CCc2nc(SCC(=O)Nc3ccc(F)cc3)c(C#N)cc2C1 was read as Hsp90 block -3.4, DUSP1 inh 16.7, Cdc25B block -16.9, A340 absorber 0.99, Autofluor 339 1.3 and NADH enzymes 5.0%.
For O=C1Nc2ccccc2SC(c2ccccc2)C1O (configuration not stated) the results were Hsp90 block -0.1, DUSP1 inh 57.8*, Cdc25B block 20.8, A340 absorber 1.05, Autofluor 339 0.95, NADH enzymes 7.0% and Redox cycler >50.
Screening Cc1ccc(NC(=O)c2cnc3scc(C)n3c2=O)c(C)c1 returned Hsp90 block -1.5, DUSP1 inh 7.8, Cdc25B block 0.8, A340 absorber 1.09, Autofluor 339 1.79 and NADH enzymes 8.0%.
`CCOc1cc(/C=C(/C#N)c2ccc(F)cc2)ccc1OCc1ccc(C(=O)O)o1` gave Hsp90 block -8.9, DUSP1 inh 53.8*, Cdc25B block -4.0, A340 absorber 1.16, Autofluor 339 1.07, NADH enzymes 3.0% and Redox cycler >50.
Screening COC(=O)c1ccccc1NC(=O)CN1C(=O)C2CCCN2c2ncc(Cl)cc21 (configuration not stated) returned Hsp90 block -19.1, DUSP1 inh 50.2*, Cdc25B block 4.7, A340 absorber 1.07, Autofluor 339 2.07*, NADH enzymes 12.0% and Redox cycler >50.
C=CCn1c(-c2ccc(OC)cc2)nc2ccccc21 was read as Hsp90 block -1.4, DUSP1 inh -3.7, Cdc25B block -7.2, A340 absorber 0.98, Autofluor 339 1.05 and NADH enzymes 2.0%.
Cc1ccc(/C=C/C2=Cc3c(sc(NC(=O)CSc4n[nH]c(N)n4)c3C#N)C(C)(C)C2)o1 was read as Hsp90 block -20.6, DUSP1 inh 68.7*, Cdc25B block 33.7, A340 absorber 1.06, Autofluor 339 1.28, NADH enzymes 9.0% and Redox cycler >50.
For Cc1cccc(-c2cc3nc4c(c(N5CCC6(CC5)OCCO6)n3n2)CCCC4)c1 the results were Hsp90 block 0.4, DUSP1 inh 8.7, Cdc25B block -21.0, A340 absorber 1, Autofluor 339 1.52 and NADH enzymes 5.0%.
For Cc1cc(Nc2cccc(F)c2)nc(-c2ccccc2O)n1 the results were Hsp90 block 0.3, DUSP1 inh 19.2, Cdc25B block 4.2, A340 absorber 1.06, Autofluor 339 1.33 and NADH enzymes 4.0%.
Screening O=c1n(Cc2ccc(Cl)cc2)c2sc3c(c2c2ncnn12)CCCC3 returned Hsp90 block 0.4, DUSP1 inh 17.6, Cdc25B block -5.9, A340 absorber 1.1, Autofluor 339 1.1 and NADH enzymes 5.0%.
